Assay outcomes (PubChem)
Compounds with a hit are over-represented: about 2.3% of the library has one in this group of screens.
CF NFkB inh = inhibitors of PAF-induced NF-kB signaling, primary screen, cell-based, GFP fluorescence, uHTS | hit rate 0.86% among 360,000 | inhibition, % at 5 µM | KKLEB NF-kB-GFP reporter, GFP fluorescence overnight;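 active = at least 50% inhibition at 5 µM, scaled per plate between neutral and stimulator controls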;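 also: PAF is a Pseudomonas aeruginosa culture filtrate used as stimulus; plate controls were PAF-stimulated DMSO wells for no effect and unstimulated DMSO wells for full effect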
TWEAK Fn14 block = inhibitors of TWEAK-Fn14 signaling, primary screen, luciferase reporter cells, uHTS; TWEAK-stimulated Fn14 reporter cells, luciferase luminescence, 8 h; AID 1159606, 2016; hit rate 2% among 360,000; inhibition, % at 10 µM; in the data active = inhibition above about 50%
HIF-2a block = HIF-2a reporter inhibitors, primary screen, luminescence, 786-0 RCC cells | 786-0 RCC cells HIF-2a reporter, luciferase luminescence, overnight | inhibition, % at 18.8 µM | hit rate 0.72% among 360,000 | AID 624352, 2012;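 active = inhibition of the luminescence signal of 40% or more relative to plate controls, in a single-dose primary screen at 18.75 µM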
hiPSC survival = enhancers of single-cell hiPSC survival, primary screen, ATPlite luminescence. 100% = ROCK inhibitor wells, 0% = DMSO. survival enhancement, % at 20 µM. hit rate 0.044% among 360,000. AID 602274, 2012; in the data active = survival enhancement above about 18%;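 also: cells exposed to compounds for 16 hours before the ATP read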
KKLEB cytotox = cytotoxicity in KKLEB CF airway cells, primary screen, cytotoxicity control for CF NF-kB inhibitor project, cell-based, uHTS, fluorescence assay plates; KKLEB CF airway cells viability, ATPlite luminescence, overnight; stronger effect = lower value; cells stimulated with P. aeruginosa culture filtrate; activity change (cytotoxicity), % at 5 µM; hit rate 0.36% among 360,000; AID 602141, 2011;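 active = corrected activity change at or below -50% at 5 µM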
LGR2 antag = inhibitors of bursicon-induced LGR2 CRE-luciferase signal, primary screen, cell-based, HEK293, CRE-luciferase reporter, bursicon stimulation; inhibition, % at 9.99 µM; hit rate 0.35% among 380,000; bursicon-stimulated, 4 h; Drosophila bursicon receptor LGR2 (rickets);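 active = drop in luminescence signal, shown as inhibition above about 50% in the replicate tests, limit read from the data, passing the limit was not always enough; inconclusive = probably only some replicates passing the limit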;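 also: agonist challenge used bursicon conditioned medium at about half maximal strength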
* hit, by the source's call; ? = inconclusive; nt = no result shown; ! = not confirmed by another sample.

SMILES | CF NFkB inh | TWEAK Fn14 block | HIF-2a block | hiPSC survival | KKLEB cytotox | LGR2 antag
COCCCNCC(O)COc1ccccc1F (configuration not stated) | 4 | 98* | 16 | 0 | 4 | 2
COc1ccc(/C=N/NC(=O)c2cccnc2)cc1CN1CCCc2ccccc21 | -20 | 30 | 18 | 0 | -13 | 5
C[C@]12C=CC(=O)C=C1CC[C@@H]1[C@@H]2[C@@H](O)C[C@@]2(C)[C@H]1CC[C@]2(O)C(=O)COC(=O)CCC(=O)O | 56* | -4 | 32 | -2 | 16 | -17
Cc1ccc(C)c(OCCn2cc(/C=C(\C#N)C(=O)NCc3ccco3)c3ccccc32)c1 | 57* | -41 | -5 | 0 | -58* | -10
O=C(c1cc(-c2ccc(Cl)cc2)on1)N1CCOCC1 | 9 | 51* | -110 | -2 | 3 | -14
COc1ccc(C)cc1NC(=O)N1CCCc2ccccc21 | -4 | 55* | -13 | 5 | 3 | -26
COc1ccc2c3c(n(C)c2c1)[C@H](CO)N(C(=O)CN1CCOCC1)CC31CN(Cc2ccncc2)C1 | nt | nt | nt | nt | nt | 7
O=C(C[C@@H]1C[C@@H]2c3cc(NS(=O)(=O)c4ccc(F)cc4)ccc3O[C@@H]2[C@H](CO)O1)N1CCOCC1 | nt | nt | nt | nt | nt | 8
C[C@@H]1CN([C@@H](C)CO)C(=O)c2c(c3ccccc3n2C)-c2ccccc2CO[C@@H]1CN(C)S(=O)(=O)c1cn(C)cn1 | nt | nt | nt | nt | nt | 5
CC(C)NC(=O)N(C)C[C@H]1Oc2ncc(-c3cccc(C#N)c3)cc2C(=O)N([C@@H](C)CO)C[C@@H]1C | nt | nt | nt | nt | nt | 12
CC1CCN(c2ccc(-c3cccs3)nn2)CC1 | -22 | 105* | 78* | -1 | -81* | 75*
COc1ccc(NS(=O)(=O)c2cc(NC(=O)c3nn(C)c(=O)c4ccccc34)ccc2OC)cc1 | -42 | 53* | 10 | 0 | -8 | 2
CCCCC1(CO)C(=O)N(c2ccccc2)N(c2ccccc2)C1=O | 8 | 3 | 24 | 0 | 2 | 5
COc1ccc(-c2ccc(C(=O)C3CC3)cc2)cc1 | -13 | 3 | -293 | 0 | -3 | -84
COc1ccc(-c2cc(C(F)(F)F)nc(N3CCOCC3)n2)cc1 | -3 | -15 | -4 | -1 | 12 | -7
COc1ccc2nc(SCCOC(=O)Nc3ccc(Cl)cc3)nc(C)c2c1 | -6 | 51* | 11 | -1 | -7 | -4
C=CC[C@H](CC(=O)NCCO)C(=O)NC[C@@H](OC(=O)[C@@H](CC=C)Cc1ccc(F)cc1)c1ccccc1 | -10 | -20 | 12 | -1 | 17 | 21
O=C(Nc1nc2cc3c(cc2s1)OCO3)c1ccco1 | -26 | 90* | -11 | -1 | -11 | 71*
O=C(/C=C\Nc1cccc(F)c1)c1ccc2c(c1)OCO2 | -6 | 81* | -22 | -2 | -34 | nt
COc1cc(NCCCCCCCN)c2ncccc2c1 | 11 | 97* | 4 | -4 | -14 | nt
Cc1cc(/C(N)=N/OC(=O)c2ccccc2Cl)no1 | -8 | 54* | -160 | -1 | 6 | 84*
C=CCN1C(=O)/C(=C2/Sc3ccccc3N2CC)SC1=S | 6 | -18 | -2 | 0 | 6 | 4
CC=Cc1ccc2n(c1=O)C[C@H]1[C@H](CO)[C@@H](C(=O)N3CCN(C)CC3)N(Cc3ccccc3OC)[C@@H]21 (mixture of isomers) | nt | nt | nt | nt | nt | 6
CCC(=O)NNC(=O)Cc1c(C)n(C(=O)c2ccc(Cl)cc2)c2ccc(OC)cc12 | 1 | 56* | 1 | 0 | 3 | 16
COc1ccc(OCC(=O)NC(=S)N2CCCc3ccccc32)cc1 | -8 | 55* | -109 | 3 | 7 | -16
SMILES | CF NFkB inh | TWEAK Fn14 block | HIF-2a block | hiPSC survival | KKLEB cytotox | LGR2 antag
COC(=O)c1cc(NC(=O)CN(C)Cc2ccccc2)cc(C(=O)OC)c1 | -16 | 86* | 11 | 1 | -2 | 0
COc1ccc(C(=O)NC(=S)NNC(=O)c2ccccc2C)cc1 | -14 | -27 | -54 | 1 | 8 | -5
CCCNC(=O)[C@@H]1[C@@H](CO)[C@@H]2Cn3c(ccc(-c4cccc(OC)c4)c3=O)[C@H]1N2CCC | nt | nt | nt | nt | nt | 5
Clc1ccc2nc(-c3ccc4c(c3)OCO4)cn2c1 | -21 | 73* | -26 | -1 | -44 | 86*
Cc1cc(=O)oc(C)c1C(=O)N1CCCc2ccccc21 | 3 | 97* | 10 | -1 | 1 | nt
CCN(CC(=O)Nc1c(F)cccc1F)C(=O)c1cc(S(=O)(=O)N(C)C)ccc1N1CCCC1 | 10 | 9 | 27 | -1 | -5 | 7
COc1cc2nc(NC(=O)c3ccccc3)sc(=O)c2cc1OC | 16 | 72* | -32 | 0 | -18 | 0
O=c1cc(Nc2ccc3c(c2)OCCO3)[nH]c(=O)n1C1CCCCC1 | 18 | 36 | -110 | -4 | -21 | -11
CC1CCC(C(C)C)C(OC(=O)Cn2c(-c3ccccc3)[n+](C)c3ccccc32)C1 (configuration not stated) | 55*! | 64* | -2 | -4 | -54*! | 59*
Cc1c(C(=O)Nc2ccccc2)cnn1-c1ccccc1 | -8 | -6 | -262 | 0 | -1 | -73
COc1ccc(C=NNc2nc3ccccc3s2)cc1 | -2 | 78* | -4 | -4 | -17 | 78*
CNc1ncnc(Sc2ccc(Cl)cc2)c1[N+](=O)[O-] | 23 | 86* | -11 | -1 | -13 | 16
C[C@H]1CCCCO[C@H](CN(C)S(=O)(=O)c2ccccc2)[C@@H](C)CN([C@@H](C)CO)C(=O)c2cc(NC(=O)NC3CCCCC3)ccc2O1 | nt | nt | nt | nt | nt | 16
CCOC1=C2[C@H](c3ccccc3Cl)N(S(=O)(=O)c3ccc(C)cc3)C[C@H]2C(C#N)(C#N)C(C#N)(C#N)C1 | 32 | 12 | 61* | -1 | -14 | 2
C[C@H]1CCCCO[C@H](CN(C)S(=O)(=O)c2ccc(Cl)cc2)[C@@H](C)CN([C@@H](C)CO)C(=O)c2cc(NC(=O)Nc3cccc4ccccc34)ccc2O1 | nt | nt | nt | nt | nt | -6
O=C(N/N=C/c1c(O)ccc2ccccc12)c1ccc(CO)nc1 | -10 | -16 | 22 | 0 | -4 | nt
COc1ccc(C(=O)Nc2nnc(SCC(=O)NC3CC3)s2)cc1 | 9 | 54* | -36 | -1 | -2 | ?
O=C(Nc1cccc(S(=O)(=O)c2cccc(NC(=O)c3ccco3)c2)c1)c1ccco1 | -12 | 59* | 21 | -1 | -3 | -8
CO[C@H](CN(C)C(=O)C1CCOCC1)[C@H](C)CN(C(=O)Nc1ccc(F)cc1)[C@@H](C)CO | nt | nt | nt | nt | nt | 4
